Data: PubChem BioAssay AID1159580 (chemical genetic matrix, 2015)
“And” between values parts separate entries of the source, which are not always exact repeats. Identical values can stand only once. Screen size: about 5,500 compounds; about 2,000 (36%) were called active. Roughly 18% stayed inconclusive and do not appear here. Rule as the data show it: active = normalized growth mostly below about 0.91 (no sharp cut-off); inconclusive = no clear call, values can overlap the other calls; inactive = mostly above about 0.92. The list shows a part of the results.

Assay: chemical genetic growth profiling, strain panel (AID 1159580);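 also: tested at 20 µM; growth read once vehicle control cultures reached saturation at 30 °C; 1 = growth at the plate median or of vehicle wells; lower values mean less growth of the strain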
Conditions: S. cerevisiae deletion strains, growth OD

Measured: normalized growth

CCCCCC(=O)O[C@]1(C(C)=O)CCC2C3CCC4=CC(=O)CC[C@]4(C)C3CC[C@@]21C (some centres undefined)
inactive: locus YAL013W, strain DEP1, stronger effect = lower value 1.02 | locus YAL021C, strain ccr4, stronger effect = lower value 1 | locus YAL026C, strain drs2, stronger effect = lower value 1.03 | locus YAL030W, strain snc1, stronger effect = lower value 1 | locus YBL061C, strain skt5, stronger effect = lower value 1 | locus YBR009C, strain hhf1, stronger effect = lower value 1.01 | locus YBR021W, strain FUR4, stronger effect = lower value 0.948 | locus YBR023C, strain chs3, stronger effect = lower value 0.985 | locus YBR171W, strain sec66, stronger effect = lower value 0.993 | locus YBR229C, strain ROT2, stronger effect = lower value 1.01 | locus YBR231C, strain swc5, stronger effect = lower value 0.991 | locus YBR279W, strain paf1, stronger effect = lower value 1 | locus YCL011C, strain gbp2, stronger effect = lower value 1.01 | locus YCL016C, strain dcc1, stronger effect = lower value 1 | locus YCL029C, strain bik1, stronger effect = lower value 1.01 | locus YCL061C, strain MRC1, stronger effect = lower value 0.971 | locus YCL069W, strain vba3, stronger effect = lower value 1.01 | locus YCR088W, strain abp1, stronger effect = lower value 0.995 | locus YDL005C, strain med2, stronger effect = lower value 0.996 | locus YDL035C, strain GPR1, stronger effect = lower value 1.02 | locus YDL040C, strain nat1, stronger effect = lower value 1.01 | locus YDL074C, strain BRE1, stronger effect = lower value 1.01 | locus YDL101C, strain DUN1, stronger effect = lower value 1.01 | locus YDL134C, strain PPH21, stronger effect = lower value 1.01 | locus YDL185W, strain tfp1, stronger effect = lower value 1.02 | locus YDL192W, strain arf1, stronger effect = lower value 1.01 | locus YDR001C, strain nth1, stronger effect = lower value 1.01 | locus YDR069C, strain doa4, stronger effect = lower value 0.995 | locus YDR101C, strain arx1, stronger effect = lower value 1.01 | locus YDR137W, strain rgp1, stronger effect = lower value 1.01 | locus YDR150W, strain NUM1, stronger effect = lower value 1.02 | locus YDR159W, strain sac3, stronger effect = lower value 0.976 | locus YDR162C, strain NBP2, stronger effect = lower value 0.996 | locus YDR195W, strain ref2 1.02 | locus YDR297W, strain sur2, stronger effect = lower value 1 | locus YDR318W, strain mcm21, stronger effect = lower value 1 | locus YDR334W, strain swr1, stronger effect = lower value 0.999 | locus YDR335W, strain msn5, stronger effect = lower value 1.01 | locus YDR388W, stronger effect = lower value 1.01 | locus YDR392W, strain spt3, stronger effect = lower value 0.91 | locus YDR502C, strain sam2, stronger effect = lower value 1.01 | locus YEL003W, strain gim4, stronger effect = lower value 1.02 | locus YEL037C, strain rad23, stronger effect = lower value 1 | locus YEL061C, strain CIN8 (second series), stronger effect = lower value 1 | locus YEL061C, strain CIN8, stronger effect = lower value 1 | locus YER015W, strain faa2, stronger effect = lower value 0.997 | locus YER016W, strain bim1, stronger effect = lower value 0.988 | locus YER110C, stronger effect = lower value 1.02 | locus YER111C, strain swi4, stronger effect = lower value 0.991 | locus YER155C, strain BEM2 (second series), stronger effect = lower value 1.01 | locus YER155C, strain BEM2, stronger effect = lower value 1.01 | locus YER167W, strain BCK2, stronger effect = lower value 1.01 | locus YFR010W, strain ubp6, stronger effect = lower value 1.02 | locus YGL078C, strain dbp3, stronger effect = lower value 1.01 | locus YGL086W, strain mad1, stronger effect = lower value 1.01 | locus YGL167C, strain pmr1, stronger effect = lower value 0.989 | locus YGL173C, strain kem1, stronger effect = lower value 1.01 | locus YGL227W, strain vid30, stronger effect = lower value 1 | locus YGL240W, strain doc1, stronger effect = lower value 0.976 | locus YGL248W, strain PDE1, stronger effect = lower value 1.01 | locus YGL253W, strain hxk2, stronger effect = lower value 1.01 | locus YGR135W, strain pre9, stronger effect = lower value 1.01 | locus YGR252W, strain gcn5, stronger effect = lower value 0.974 | locus YHR013C, strain ard1, stronger effect = lower value 1.01 | locus YHR027C, strain rpn1, stronger effect = lower value 0.999 | locus YHR030C, strain SLT2, stronger effect = lower value 1.03 and 0.978 | locus YHR079C, strain IRE1 (second series), stronger effect = lower value 1.01 | locus YHR079C, strain IRE1, stronger effect = lower value 0.976 | locus YHR094C, strain hxt1, stronger effect = lower value 1 | locus YHR129C, strain ARP1, stronger effect = lower value 1.01 | locus YHR142W, strain chs7, stronger effect = lower value 1.02 | locus YHR200W, strain rpn10, stronger effect = lower value 1.01 | locus YIL066C, strain RNR3, stronger effect = lower value 1.02 | locus YIL073C, strain SPO22, stronger effect = lower value 1.04 | locus YIL125W, strain kgd1, stronger effect = lower value 1.01 | locus YIR030C, strain dcg1, stronger effect = lower value 1.01 | locus YJL092W, strain hpr5, stronger effect = lower value 1.01 | locus YJL095W, strain BCK1 (second series), stronger effect = lower value 1 | locus YJL095W, strain BCK1, stronger effect = lower value 1.02 and 0.987 | locus YJL115W, strain asf1, stronger effect = lower value 1 | locus YJL129C, strain trk1, stronger effect = lower value 0.946 | locus YJL134W, strain LCB3, stronger effect = lower value 0.98 | locus YJL154C, strain vps35, stronger effect = lower value 1.02 | locus YJL164C, strain tpk1, stronger effect = lower value 1.01 | locus YJL166W, strain qcr8, stronger effect = lower value 1 | locus YJL168C, strain set2, stronger effect = lower value 1.01 | locus YJL187C, strain SWE1 (second series), stronger effect = lower value 1.01 | locus YJL187C, strain SWE1, stronger effect = lower value 0.997 | locus YJR043C, strain POL32, stronger effect = lower value 1.01
